# Hit rate of the full screen: of about 2,300 compounds, about 1,200 (52%) were called active. Roughly 34% stayed inconclusive and do not appear here. The set was probably picked from earlier hits. The list shows a part of the results. Values without a mark were called inactive. Calls follow the shape of the dose curve; as a rule, active = well fitted inhibition curve with a large enough effect; inconclusive = small, poorly fitted or top-dose-only effect, or effect the other way; inactive = no such curve, though single readings can be large or run the other way.
# Assay: Confirmation screen for delayed death inhibitors of the malarial parasite plastid, 48 hour incubation; also: nearly all actives have a fitted effect of over 65% in size
# Conditions: P. falciparum-infected erythrocytes, luciferase growth; series mostly up to 28.7 µM; activity change, negative = inhibition: at the top concentration
# Procedure, shortened: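 Erythrocytes infected with luciferase-expressing P. falciparum (2% hematocrit, 0.1% parasitemia) incubated with compounds 48 hours at 37 C, 5% CO2, in RPMI/Albumax. Growth inhibition scored as reduced luminescence after detection reagent.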
# % is scaled to controls: 0 for no effect and ±100 for the full control effect; potency is read from the fitted curve at half-maximal effect.
Structure (SMILES),"activity change, negative = inhibition [%]",Potency
CCN(CC)S(=O)(=O)c1cc(NC(=O)C(C)OC(=O)c2[nH]c(C)c(C(C)=O)c2C)ccc1C (configuration not stated),–,4.47 µM (active)
C/C(=N\NC(=S)NCC(C)(C)C)c1cc(F)cc(F)c1O,–,11.2 µM (active)
O=C(CCN1CCN(c2ccc(F)cc2)CC1)Nc1ccccc1F,-14.3,–
COc1cccc2sc(NNC(=O)c3nc4ccccc4s3)nc12,–,15.8 µM (active)
CC(NC(=O)c1ccc([N+](=O)[O-])o1)C12CC3CC(CC(C3)C1)C2 (configuration not stated),–,12.6 µM (active)
Cc1cc(=O)n2nc(N3CCC(C(=O)NCc4ccc(Cl)cc4)CC3)sc2n1,–,12.6 µM (active)
COc1ccccc1N1CCN(C(=O)c2noc(C(C)C)c2[N+](=O)[O-])CC1,–,10 µM (active)
CCOC(=O)Nc1ccc2c(CNC(C)c3ccccc3OC)cc(=O)oc2c1 (configuration not stated),–,14.1 µM (active)
COc1ccc(Cn2c(-c3ccccc3)nc3c(c(=O)c4ccccc4n3C)c2=O)cc1,–,11.2 µM (active)
Cc1ccc(S(=O)(=O)Nc2cc(=O)[nH]c(SCc3ccc(Cl)cc3)n2)cc1,–,11.2 µM (active)
O=[N+]([O-])/C=C\c1ccc(N2CCCC2)c(F)c1,-22.9,–
O=C(CNC(=O)c1cccc(S(=O)(=O)N2CCc3ccccc32)c1)Nc1ccc(F)c(F)c1F,–,12.6 µM (active)
Fc1cc2nc(-c3ccncc3)[nH]c2cc1F,–,10 µM (active)
Cc1[nH]c(=O)c(C(=O)/C=C/c2ccccc2)c2c1CCCC2,–,6.31 µM (active)
O=C(COC(=O)c1ccc(F)c(S(=O)(=O)N2CCOCC2)c1)Nc1ccc2[nH]c(=O)[nH]c2c1,-10.8,–
COc1ccc(C(=O)NC2CCCc3c2cnn3-c2cccc(C)c2C)o1 (configuration not stated),–,12.6 µM (active)
O=C(CSc1nnc(COc2ccccc2)n1-c1ccccc1)c1cccs1,–,14.1 µM (active)
COc1cc2c(cc1NC(=O)c1ccc(C(C)(C)C)cc1)CCCC2,–,11.2 µM (active)
CC(C)Cc1csc(NC(=O)C(C)C)c1C(=O)O,-20.8,–
Cc1cc(C)c(OCC(O)CNC(C)(C)C)c(C)c1 (configuration not stated),–,11.2 µM (active)
CC(CN1CCC(n2nccc2NC(=O)c2ccccc2Cl)CC1)c1ccccc1 (configuration not stated),–,15.8 µM (active)
O=C(CCCN1C(=O)/C(=C\c2cccs2)SC1=S)Nc1ccc(O)cc1,–,11.2 µM (active)
Cc1ccccc1-c1nc(CS(=O)CC(=O)NC(C)CCc2ccccc2)c(C)o1 (configuration not stated),-15.9,–

Structure (SMILES),"activity change, negative = inhibition [%]",Potency
NNc1nc(-c2ccccc2Cl)c2cc(Br)ccc2n1,–,11.2 µM (active)
COc1ccc(/C=N/NC(=O)c2cc(-c3ccccc3)nc3ccccc23)cc1O,-17.6,–
CCNc1nc(NCC)n2c(SCC(=O)Nc3ccccc3F)nnc2n1,–,12.6 µM (active)
COc1ccccc1-n1c(SCC(=O)Nc2cc(C)on2)nc2c([nH]c3ccccc32)c1=O,–,8.91 µM (active)
CCc1nc(SCC(=O)Nc2ccc(N(C)C)cc2)n[nH]1,-31.7,–
O=Cc1s/c(=N\S(=O)(=O)c2ccccc2)n(CCCCl)c1Cl,-12.4,–
COc1ccc(CN(CCC(c2ccccc2)c2ccco2)C(=O)c2ccco2)cc1 (configuration not stated),–,10 µM (active)
Cc1c(Cc2ccccc2)c(=O)oc2cc(OC(C)C(=O)NCC3CCC(C(=O)O)CC3)c(Cl)cc12 (configuration not stated),–,12.6 µM (active)
O=C(CCc1ccccc1)NNC(=O)c1ccccn1,–,7.94 µM (active)
Cc1cc(C(C)(C)C)cc(C)c1CCNC(=O)c1c(C)noc1C,–,12.6 µM (active)
CCN(CC)c1ccc(/C=N/NC(=S)NC)c(O)c1,–,10 µM (active)
CCOc1cc(/C=C/C(=O)Nc2ccc(C(=O)NCCN(CC)CC)cc2)ccc1OCC(C)C,–,1.78 µM (active)
O=C(Nc1cccc([N+](=O)[O-])c1)c1ccc2nsnc2c1,-9.9,–
COc1ccc(NC(=S)N(CCCN2CCCCCC2)Cc2cccs2)cc1,–,11.2 µM (active)
CC1CCCN(Cc2c(O)ccc3c(=O)c(-c4nc5ccccc5s4)c(N)oc23)C1 (configuration not stated),–,0.316 µM (active)
CCCNC(=O)C(Cc1ccc(F)cc1)NC(=O)c1ccccc1 (configuration not stated),–,10 µM (active)
Cn1c(=O)n(C)c2cc(NC(=O)CCl)ccc21,–,2.24 µM (active)
CC[C@@H]1CC=C[C@H]2[C@H]1C(=O)N(Cc1ccccc1)[C@H]2c1ccoc1,–,7.08 µM (active)
CN1CCN(c2ccccc2NC(=O)c2cccc(OCc3ccccc3)c2)CC1,–,7.94 µM (active)
CCOC(=O)c1cnc2c(C)c(Cl)ccc2c1NCCCN1CCOCC1,–,14.1 µM (active)
O=C(Nc1nc(-c2ccccn2)cs1)C1COc2ccccc2O1 (configuration not stated),–,6.31 µM (active)
CN1CCN(C(=O)CCN2C(=O)/C(=C/c3cccc(Br)c3)SC2=S)CC1,–,11.2 µM (active)
Cc1nn(C(C)C(=O)NCCCc2ccccc2)c(=O)c2nn(-c3ccccc3)c(C)c12 (configuration not stated),–,12.6 µM (active)

Structure (SMILES),"activity change, negative = inhibition [%]",Potency
O=C(c1[nH]ncc1-c1cccc(Br)c1)C1CO1 (configuration not stated),–,12.6 µM (active)
Cc1ccc(Nc2cc(C)c3ccc(O)cc3n2)cc1C,–,0.224 µM (active)
CSc1ccccc1NC(=O)CN1CCN(S(=O)(=O)c2ccccc2[N+](=O)[O-])CC1,–,14.1 µM (active)
CC[C@@H](C(=O)[C@@H](C)[C@@H](O)[C@H](C)CCc1ccc(C)c(O)c1C(=O)O)[C@H]1O[C@](CC)([C@H]2CC[C@](O)(CC)[C@H](C)O2)C[C@@H]1C,–,0.708 µM (active)
CCCn1c(CN2CCN(C(=O)OCC)CC2)nc2cc(NC(=O)C(C)C)ccc21,–,11.2 µM (active)
CCOc1ccc(S(=O)(=O)N2CCOCC2)cc1NC(=O)CN1C(=O)NC(CC)(c2ccccc2)C1=O (configuration not stated),–,12.6 µM (active)
COc1ccccc1N(Cc1ccccc1)S(=O)(=O)c1cccc(C(=O)Nc2cc(C)ccn2)c1,–,11.2 µM (active)
Cc1cccc(N(Cc2ccccc2)C(=O)CN2C(=O)NC3(CCCCC3C)C2=O)c1 (configuration not stated),–,12.6 µM (active)
Cc1cc([N+](=O)[O-])ccc1NC(=O)CSc1nncn1-c1cccnc1,-17.8,–
C[C@@H]1c2cccc(O)c2C(O)=C2C(=O)[C@@]3(O)C(O)=C(C(N)=O)C(=O)[C@@H](N(C)C)[C@@H]3[C@@H](O)[C@@H]21,–,4.47 µM (active)
O=C(/C=C/c1ccc(Cl)c(Cl)c1)NCCCn1ccnc1,–,15.8 µM (active)
CC1CN(C(=O)N2c3ccccc3Sc3ccccc32)CC(C)O1 (configuration not stated),–,14.1 µM (active)
CCOc1ccccc1Nc1nnc(SC(C)C(=O)Nc2nc(-c3ccccc3)cs2)s1 (configuration not stated),–,14.1 µM (active)
COc1ccc2c(CC(=O)OCC(=O)Nc3cccc(S(N)(=O)=O)c3)coc2c1,-6.93,–
C=C1C(=O)O[C@@H]2C[C@@H](C)[C@@H]3C=CC(=O)[C@@]3(C)[C@@H](OC(C)=O)[C@H]12,–,1.58 µM (active)
CCOc1ccc(S(=O)(=O)N2CCCC(C(=O)NC3CC3)C2)cc1Cl (configuration not stated),–,12.6 µM (active)
CC(=O)Oc1ccc(-c2csc(Nc3cccnc3)n2)cc1,11,–
C#CCn1c(S(=O)(=O)Cc2ccc(F)cc2)nc(-c2ccccc2)c1-c1ccccc1,–,14.1 µM (active)
CCCSc1nc2c(cnn2-c2ccccc2)c(=O)[nH]1,13.4,–
O=C(CCl)Nc1cccc2ncccc12,–,4.47 µM (active)
COc1cc(NCc2ccc3nc(N)nc(N)c3c2C)cc(OC)c1OC,–,0.316 µM (active)
COc1ccc(C2c3c(ncn(CCN4CCOCC4)c3=N)Oc3ccc4ccccc4c32)cc1OC (configuration not stated),–,4.47 µM (active)
COCCn1c(SCC(=O)Nc2ncc(Cl)c(C)c2Cl)nc2ccccc21,-29.3,–

Structure (SMILES),"activity change, negative = inhibition [%]",Potency
Cc1c(O)ccc2c(CN(C)Cc3ccccc3)cc(=O)oc12,–,14.1 µM (active)
O=C(CSc1nc(-c2ccco2)cc(C(F)(F)F)n1)Nc1ccccc1C(F)(F)F,–,14.1 µM (active)
O=C(CSc1nnc(CNc2ccc(F)cc2)o1)c1ccccc1,-19.3,–
CCN(CC(=O)Nc1ccc(S(=O)(=O)N2CCOCC2)cc1)Cc1ccccc1,–,12.6 µM (active)
Cc1ccccc1NC(=O)CCCn1nc(C)c2c(C)n(-c3ccccc3)nc2c1=O,–,10 µM (active)
O=c1[nH]c(C(F)(F)F)nc2ccc3ccccc3c12,-8.91,–
O=S(=O)(c1ccc(Cl)c(Cl)c1)c1snnc1-c1ccccc1,–,12.6 µM (active)
COc1cccc2cc(C(=O)NCc3ccc(Cl)cc3)c(=N)oc12,-13.6,–
CC(C)n1nc(C(=O)Nc2cccc(S(=O)(=O)NCc3ccco3)c2)c2ccccc2c1=O,–,11.2 µM (active)
Cc1ccc(-n2c(SCC(=O)Nc3ncc(Cl)cc3Cl)nc3ccccc32)cc1,–,11.2 µM (active)
Cc1c(OCC(=O)NCC(O)c2ccccc2)ccc2c3c(c(=O)oc12)CCC3 (configuration not stated),–,14.1 µM (active)
Cc1oc(=O)c(NC(=O)c2ccc(Cl)cc2)cc1C(=O)c1ccccc1,-5.78,–
COc1cccc([C@@H]2Oc3ccc(OC)cc3C(=O)[C@H]2O)c1,–,7.94 µM (active)
Cc1ccccc1C(=O)N1CCN(c2ccc(NC(=O)c3ccc([N+](=O)[O-])o3)cc2)CC1,–,10 µM (active)
COc1cccc(CN(C)CC2CCCN(CCc3ccc(Cl)cc3)C2)c1OC (configuration not stated),–,10 µM (active)
COc1ccccc1N1CCN(S(=O)(=O)c2ccc(-n3cnnn3)cc2)CC1,-28,–
O=C(NC12CC3CC(CC(C3)C1)C2)c1ccc([N+](=O)[O-])o1,–,6.31 µM (active)
Cc1cc(OCCN2CCN(S(=O)(=O)c3ccccc3F)CC2)ccc1C(C)C,-46.5,–
CCC1S/C(=N/N=C/c2ccco2)N(Cc2ccccc2)C1=O (configuration not stated),–,14.1 µM (active)
CCOc1ccccc1NC(=O)c1cc(S(=O)(=O)NCc2ccco2)ccc1F,–,12.6 µM (active)
O=C(NC1CCCC1)C(c1ccncc1)N(Cc1ccco1)C(=O)c1ccc(-c2ccccc2)[nH]1 (configuration not stated),–,11.2 µM (active)
COc1cccc(N/C(SCc2cccc([N+](=O)[O-])c2)=C(/C#N)C(N)=O)c1,0.153,–
COc1ccc(CCn2c(C(C)C)nc3c(c(=O)c4ccccc4n3C)c2=O)cc1,–,11.2 µM (active)

# From PubChem BioAssay AID504850 (National Center for Advancing Translational Sciences (NCATS), 2011)
